# Screens from PubChem.
# Compounds with a hit are over-represented: about 17% of the library has one in this group of screens.
# TGFb inhibitor – TGF-b pathway inhibition. HepG2 CAGA-GFP TGF-b/SMAD3 reporter, GFP fluorescence, 18 h; TGF-beta stimulated, 500 pg/mL final. Potency, µM (doses to about 46.1 µM), without a hit: top-dose activity, negative = inhibition, actives largely listed as inhibitors. 410,000 compounds, 1.2% hits. AID 588855; also: % is scaled to controls: 0 for no effect and ±100 for the full control effect; nearly all actives have a fitted effect of over 65% in size
#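 Inhibition was scored as loss of TGF-beta-induced (500 pg/mL final, 18 hours, 37 degrees C) GFP in HEPG2 cells carrying a CAGA-GFP reporter, in DMEM with 1% FBS. Well GFP was summed per cell; Activity was normalised to unstimulated and stimulated DMSO wells, then concentration-response fitting.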
# ATXN viability – viability counter-screen for ATXN expression inhibitors. S2 cells (HEK-293 line with an ATXN2-luciferase reporter) viability, CellTiter-Fluor protease fluorescence, 24 h. Potency, µM (doses to about 56.7 µM), most hits filed as cytotoxic. 400,000 compounds, 0.49% hits; also: nearly all actives have a fitted effect of over 40% in size
# HepG2 tox – HepG2 cytotoxicity, counter-screen for TGF-b inhibitors; HepG2 CAGA-GFP viability, ATP luminescence, 18 h; Potency, µM (highest dose often 46.1 µM), without a hit: at the highest dose activity change, negative = cytotoxicity, usual class: cytotoxic; 410,000 compounds, 0.76% hits; AID 588856
#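 HepG2 CAGA-GFP cells (1000/well, DMEM with 1% FBS) received compound, then TGF-beta at 500 pg/mL final, and were incubated 18 hours at 37 degrees C. Viability was read by CellTiter-Glo luminescence. Media-only wells were set as complete cell-killing and DMSO as no toxicity.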
# DT40 TDP1 CPT – growth inhibition of DT40 Tdp1-/-;hTDP1 cells with camptothecin (screen for TDP1 inhibitors); Potency, µM (series often up to 46.2 µM), inactives show top-dose activity change, negative = growth inhibition, usual class: inhibitors; chicken DT40 Tdp1-/-;hTDP1 cells + 20 nM CPT, ATP luminescence, 48 h; AID 686979; 420,000 compounds, 12% hits; also: % is scaled to controls: 0 for no effect and ±100 for the full control effect; nearly all actives have a fitted effect of over 55% in size
#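 Cell growth measured by CellTiter-Glo luminescence after a minimum 48 h, 37 C compound exposure with 20 nM CPT in Tdp1-knockout DT40 cells stably expressing hTDP1, seeded 400/well; qHTS titration format.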
# ATXN2 expr inh – reduces ATXN2 reporter expression in HEK-293 cells; HEK-293 ATXN2-luciferase reporter, luminescence, 24 h; Potency, µM (doses to about 57 µM), inactives show top-dose activity change, negative = inhibition, usual class: inhibitors; 360,000 compounds, 0.72% hits; AID 1745845; also: % is scaled to controls: 0 for no effect and ±100 for the full control effect; nearly all actives have a fitted effect of over 55% in size
#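 qHTS (up to 57 uM final) was run with 24 h compound exposure of reporter cells at 37 °C. Each well was multiplexed: SteadyGlo luminescence measured ATXN2-luciferase expression after a fluorogenic Gly-Phe-AFC viability readout (25 uM final).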
# DT40 TDP1 no CPT – qHTS for Inhibitors of human tyrosyl-DNA phosphodiesterase 1 (TDP1): qHTS in cells in absence of CPT | 420,000 compounds, 15% hits | AID 686978, 2013 | Potency, µM (titrated, usually from 46.2 µM), for inactives: top-dose activity change, negative = growth inhibition, most hits filed as inhibitors | DT40 Tdp1-/- hTDP1 cells, no CPT, ATP luminescence, 48 h; also: % is scaled to controls: 0 for no effect and ±100 for the full control effect; nearly all actives have a fitted effect of over 55% in size
#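 Cells were dispensed at 400 per well, compounds added by pin tool, plates incubated ≥48 hr at 37 °C, then CellTiter-Glo added for 30 min at room temperature before luminescence reading. Line: DT40 Tdp1-/- complemented with hTDP1; camptothecin omitted.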
# Numbers without * were called inactive; i = inactive; ? = inconclusive; / = no result given; ! = not active in a repeat. Calls follow the shape of the dose curve; as a rule, active = well fitted curve in the direction sought with a large enough effect; inconclusive = small, poorly fitted or top-dose-only effect, or another doubt; inactive = no such curve, though single readings can be large; an effect the other way counts as inactive or inconclusive. Potency is read from the fitted curve at half-maximal effect.
SMILES,TGFb inhibitor,ATXN viability,HepG2 tox,DT40 TDP1 CPT,ATXN2 expr inh,DT40 TDP1 no CPT
COc1ccc(-c2c(C(=O)c3ccccc3)[nH]c(N)c2C(=O)NCc2ccccc2)cc1OC,/,?,/,?,21.6%,?
COc1cc(C)ccc1OCC(=O)NC1CCCCCC1,-22.9%,i,-12.8%,0.1%,/,?
N#CCCn1c(=O)c(-c2ccc(Cl)cc2)nc2cnc(N3CCNCC3)nc21,/,/,/,7.31µM*,/,?
Cc1noc(C)c1C(=O)N1CCN(c2ccc(OCc3ccccc3)cc2)CC1,-7.3%,?,8.9%,14.6µM*,/,16.4µM*
Cc1cc(C)c(CN2CCC(n3nccc3NC(=O)c3ccccc3Cl)CC2)cc1C,-15.3%,i,0.0%,14.6µM*,6.4%,?
CCOC(=O)C1(Cc2cccc(OC)c2)CCN(Cc2cccc(OCC)c2O)CC1,-29.7%,i,-37.6%,23.1µM*,-28.6%,16.4µM*
O=[N+]([O-])c1cccc(Cl)c1NCCNc1ncc(C(F)(F)F)cc1Cl,0.0%,?,3.4%,?,0.8%,?
CCCCOc1cccc(C(=O)Nc2ccccc2N2CCCC2)c1,4.9%,i,3.5%,-16.2%,1.8%,?
CN1CCN(C(=O)CCCN2C(=O)/C(=C/c3ccccc3)SC2=S)CC1,?,?,-28.7%,18.4µM*,-31.7%,16.4µM*
Cc1ccc2nsnc2c1NC(=O)CCl,-1.0%,i,-83.5%,?,-0.1%,20.6µM*
Cc1ccc2c(CNCc3ccc(C)o3)c(C(=O)O)n(Cc3ccccc3C)c2c1,-11.7%,?,-20.5%,?,6.5%,?
O=c1[nH]cnc2c1ncn2[C@H]1CC[C@@H](CO)O1,-1.3%,i,14.8%,9.2µM*!,2.2%,11.6µM*!
O=C(NCCN1CCN(C(=O)c2cccc(OC(F)F)c2)CC1)c1cccc(OC(F)F)c1,-10.0%,i,-2.2%,-9.0%,-9.6%,-5.6%
CCOC(=O)N1CCC(NC(=O)c2ccc3c(c2)N=C(C)c2c(C)ccc(C)c2S3)CC1,?,?,-21.1%,2.06µM*,/,1.16µM*
CCOc1ccccc1CNC(=O)c1ccc(NC(=O)N2CCSc3ncccc32)cc1,-27.8%,/,9.2%,20.6µM*,/,14.6µM*
CCCS(=O)(=O)Nc1cc2c(cc1NCc1ccccc1)n(C)c(=O)n2C,13.6%,i,-22.5%,9.2µM*,41.0%,?
COc1cccc(C2Nc3c(F)cc(Br)cc3C3C=CCC32)c1OC (configuration not stated),25.9%,i,12.6%,16.4µM*,-1.2%,18.4µM*
CCn1c(=O)n(CC)c2cc(N3CCCC3)c(NC(=O)c3cc(Cl)ccc3OC)cc21,2.6%,?,-2.4%,16.4µM*,4.0%,20.6µM*
CC(NC(=O)c1c(N)[nH]c(C(=O)c2ccccc2)c1-c1ccccc1Br)c1cccc2ccccc12 (configuration not stated),/,?,/,?,-34.2%,?
